Screening results (PubChem BioAssay)
In the library only some 5.2% were active in any assay of this set; here they are far more common.
Vif inh: HIV Vif self-association inhibitors, primary screen, imaging, HEK293T, single point. inhibition, % at 7.49 µM. 0.35% of 340,000 active. HEK293T cells, Vif self-association by quenched fluorescence, 24 h; in the data active = inhibition above about 50%, passing the limit was not always enough
SKN-1 block: suppressors of acrylamide-induced Pgst-4::GFP reporter in worms, primary screen, SKN-1 inhibitor project, whole organism, uHTS, GFP/RFP fluorescence ratio, strain VP596; C. elegans VP596 Pgst-4::GFP/RFP ratio, 24 h; AID 624304, 2012; 0.49% of 360,000 active; inhibition, % at 21.8 µM;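 active = interference check ratio from 0.5 to 1.5 plus GFP to RFP signal ratio inhibition reaching or exceeding a fixed threshold, cut at about 30% in these data, passing the limit was not always enough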
GRIN3A LBD mod: binders of NR3A ligand-binding domain, primary screen, biophysical, differential scanning fluorimetry, uHTS; AID 1259313, 2017; NR3A LBD differential scanning fluorimetry, Tm shift; 0% = protein alone, 100% = glycine-bound protein; Glutamate receptor ionotropic, NMDA 3A (GRIN3A) ligand-binding domain; 2.5% of 340,000 active; Tm shift relative to glycine control, % at 25 µM;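 active = melting temperature shift of at least 10% of the positive control shift, at one fixed dose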
SMARCA2 act: SMARCA2 (BRM) function activators, primary screen, cell-based, luminescence, high throughput; activation, % at 9.1 µM; AID 652017, 2013; 1% of 370,000 active; MG213 cells, MMTV-luciferase reporter, dexamethasone, overnight; in the data active = activation above about 7.8%;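 note: 0% = vehicle wells and 100% = reference activator wells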
NadD inh: inhibitors of S. aureus NadD, primary screen, biochemical, colorimetric, uHTS; Nicotinate-nucleotide adenylyltransferase NadD (Staphylococcus aureus N315); 0.78% of 360,000 active; inhibition, % at 20 µM; purified NadD enzyme, colorimetric absorbance read-out; in the data active = inhibition above about 26%
esBAF inh: Bmi1 luciferase reporter increase in mESCs, primary screen, esBAF inhibitor project, mouse ES cells, Bmi1 luciferase knock-in, single point. 24 h; 100% = twice the neutral-well signal. reporter increase, % at 12.5 µM. 2% of 350,000 active. AID 602393, 2012; in the data active = activation above about 40%;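 note: 0% = median of the plate's neutral control wells and 100% = double that signal; a rise in the Bmi1 reporter signal indicates esBAF inhibition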
* marks the source's active call; other numbers are inactive results; ? = inconclusive; / = no result shown.

SMILES	Vif inh	SKN-1 block	GRIN3A LBD mod	SMARCA2 act	NadD inh	esBAF inh
Cc1ccc(N=C2NC(=O)/C(=C\c3ccc(C)s3)S2)cc1	-0.3	37.8*	-3.2	-0.9	13.3	/
CCCc1nn(C)c(C(=O)Nc2ccc(C)c(C)c2)c1Cl	-3.0	10.3	8.2	-0.5	-3.6	70.4*
Cn1cnc(S(=O)(=O)N2C[C@H](O)COC[C@H]3O[C@@H](CC(=O)NC4Cc5ccccc5C4)CC[C@@H]32)c1	/	/	/	/	/	1.1
CNc1nc2ccccc2n1/N=C/c1cccc(OC)c1OC	2.2	-0.9	32.2*	-2.4	-10.7	3.4
COc1ccccc1C(=O)Nc1cccc2cccnc12	3.4	18.6	-1.2	2.8	-5.4	64.1*
COc1cc2c(cc1NC(=O)Nc1ccc(F)cc1)oc1ccccc12	-3.1	4.4	185.5*	0.4	1.1	2.9
O=C(Nc1cccc(C(F)(F)F)c1)c1cc2c(s1)-c1ccccc1OC2	1.1	-5.5	36.6*	-1.4	-4.5	/
Cc1cc(-n2c(C)cc(C(=O)CSc3ccccn3)c2C)no1	5.1	-5.2	0.9	0.4	-4.3	75.9*
Cc1noc(C)c1NC(=O)Nc1ccc2c(c1)C(=O)N([C@H](C)CO)C[C@@H](C)[C@H](CN(C)Cc1ccc(Oc3ccccc3)cc1)O2	/	/	/	/	/	-9.8
Nc1nn(-c2ccccc2)c(N)c1N=Nc1cccc(F)c1	0.2	12.8	10.8*	-0.5	4.4	/
Nc1ccc(C(=O)N/N=C\c2cc(N=Nc3cccc4ccccc34)ccc2O)cc1	?	5.9	8.0	-2.1	41.1*	-38.6
O=C(C[C@@H]1C[C@H]2c3cc(NC(=O)Cc4ccncc4)ccc3O[C@H]2[C@@H](CO)O1)NCC1CC1	/	/	/	/	/	-3.1
COc1ccc(-c2csc(NC(=S)NC(=O)c3cc4ccccc4o3)n2)cc1Br	13.9	3.4	2.6	0.0	20.8	14.4
O=C(O)CCn1cc(/C=C2\NC(=S)N(c3ccccc3)C2=O)c(-c2ccc(Br)cc2)n1	-2.2	9.2	-0.9	-1.8	-4.7	/
NS(=O)(=O)c1ccc(N=Nc2c(O)c(C(=O)O)cc3ccccc23)cc1	-5.0	30.4	1.8	-3.1	31.0*	2.0
CC(C)c1ccc(NC(=O)c2ccccc2NC(=O)C2CC=CCC2C(=O)O)cc1 (stereo unspecified)	-4.5	-6.5	-0.8	2.8	-1.0	51.3*
Cc1ccc(/C=C2/SC(=S)N(CCCC(=O)Nc3ccc(O)cc3)C2=O)cc1	10.6	1.5	6.7	-7.3	2.1	-88.6
O=C(O)C[C@H]1C[C@@H]2c3cc(NC(=O)C4CCOCC4)ccc3O[C@@H]2[C@@H](CO)O1	/	/	/	/	/	1.5
COc1ccc(NC(=O)CSCc2ccccc2C)cc1	-7.1	0.9	6.6	3.7	0.0	66.7*
CCOc1ccc(N(C)c2ccc(/C=C3/SC(=S)NC3=O)cc2)cc1	/	19.8	-0.7	-2.0	19.9	-17.8
COc1ccccc1CNC(=O)C[C@@H]1C[C@@H]2c3cc(NC(=O)Nc4ccccc4F)ccc3O[C@@H]2[C@H](CO)O1	/	/	/	/	/	-6.8
O=C(Nc1nccs1)[C@H]1[C@H](CO)[C@H]2Cn3c(ccc(-c4cccnc4)c3=O)[C@H]2N1CC1CCCC1	/	/	/	/	/	-1.5
COc1ccc(-c2ccc(C(=O)NCc3cccs3)c3occc23)c(C)c1	-1.6	0.9	/	0.9	-0.2	72.0*
Cc1ccc(C(=O)N/C(=C\c2ccco2)C(=O)NCC2CCCO2)cc1C (stereo unspecified)	17.9	13.6	0.9	0.0	3.6	10.4
O=C(Cc1ccccc1)N[C@@H]1CC[C@H](CC(=O)N2CCCCC2)O[C@H]1CO	/	/	/	/	/	1.5
SMILES	Vif inh	SKN-1 block	GRIN3A LBD mod	SMARCA2 act	NadD inh	esBAF inh
CCC(C(=O)O)n1c(C(F)(F)F)nc2ccccc21 (stereo unspecified)	10.2	7.7	11.7*	1.5	-2.9	15.8
Cc1ccsc1/C=N/Nc1cccc(C(=O)O)c1	-2.9	-4.1	20.5*	2.3	0.2	/
CCc1nc(N)nc(N)c1-c1ccc(N(C)Cc2ccccc2)c([N+](=O)[O-])c1	30.0	-11.1	12.6*	-2.3	-3.3	/
CS(=O)(=O)c1ccc2sc(NC(=O)c3cc4ccccc4o3)nc2c1	-3.1	-4.7	11.3*	-1.9	3.4	/
O=c1c2cc(Cl)ccc2[nH]c(=S)n1Cc1cccs1	-3.4	1.0	18.6*	-0.4	-2.7	/
CC(C)NC(=O)N(C)C[C@@H]1OCCCC[C@@H](C)Oc2ccc(NS(=O)(=O)c3ccc(F)cc3)cc2C(=O)N([C@@H](C)CO)C[C@H]1C	/	/	/	/	/	-2.1
Cc1sc(NC(=S)NC(=O)C(C)(C)C)c(C(N)=O)c1C	-0.9	-0.7	-5.0	-1.7	-0.3	47.4*
COCC(=O)Nc1ccc2c(c1)OC[C@@H](C)N(Cc1ccccc1)C[C@H](C)[C@@H](OC)CN(C)C2=O	/	/	/	/	/	3.7
COc1ccc(NC(=S)N(Cc2cccc(Br)c2)CC2CCC(C(=O)O)CC2)cc1 (stereo unspecified)	3.2	-6.6	12.2*	0.6	-4.7	28.6
CCCN1C[C@H](C)[C@H](OC)CN(C)C(=O)c2cc(NS(=O)(=O)c3cn(C)cn3)ccc2OC[C@H]1C	/	/	/	/	/	-4.3
Cc1ccc(C(=O)Oc2ccc(/C=C3\C(=N)N4N=C(N5CCOCC5)SC4=NC3=O)cc2)cc1	-11.8	10.0	-34.3	5.0	40.4*	28.1
Cc1ccc(C(=O)CCNc2ccc(Br)cc2)o1	0.9	0.6	0.0	5.5	2.4	26.7
CC(C)NC(=O)Nc1ccc2c(c1)CC(=O)N([C@@H](C)CO)C[C@H](C)[C@@H](CN(C)Cc1ccc(C(F)(F)F)cc1)O2	/	/	/	/	/	-0.1
COc1ccc(S(=O)(=O)N(C)C[C@H]2OCCCC[C@@H](C)Oc3ccc(NC(=O)CCC(F)(F)F)cc3C(=O)N([C@@H](C)CO)C[C@@H]2C)cc1	/	/	/	/	/	-1.8
CCCc1nc2sc3c(c2c(=O)n1NC(=O)c1ccco1)CC(C)(C)OC3	0.2	4.5	-0.9	-1.0	-3.3	/
CCOc1ccc(CCNC(=O)C2CCCN(c3nnc(-n4cccc4)s3)C2)cc1OCC (stereo unspecified)	-8.6	3.7	39.2*	1.4	1.5	8.9
COC(=O)c1ccc(Nc2cc(C)nc3ncnn23)cc1	3.9	36.7*	-0.2	-1.8	2.9	1.6
O=S(=O)(c1ccccc1F)N1CC[C@@H]2[C@H]1c1cc(-c3ccc(F)cc3)ccc1N[C@@H]2CO	/	/	/	/	/	1.7
CCOc1ccc2nc(NC(=O)c3ccc(S(=O)(=O)N4CCOCC4)cc3)sc2c1	-36.1	35.3*	29.3*	-0.6	7.4	-1.4
C[C@@H]1CN([C@H](C)CO)S(=O)(=O)c2ccc(C3=CCCC3)cc2O[C@H]1CN(C)Cc1ccccn1	/	/	/	/	/	-13.9
